# Measured values reported in PubChem BioAssay (NCI).
# Compounds without any hit were thinned out: in the full panel of roughly 83,000, 20% have a hit.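 The test compound was applied at a single concentration to cells in 96-well plates for 48 hours, and percent growth was recorded.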 Values without a mark were called inactive. Calls of active or inactive are those of the source. How the source made its calls: active means growth percent below 10; inactive means the rest.
# Legend:
# Test in all cases: NCI-60 one-dose screen, 48 h (100 = growth as untreated, 0 = no growth, -100 = all killed)
# Conditions in all cases: 10 µM unless noted
# HCT-15 colon = test system: HCT-15 colon
# HT29 colon = test system: HT29 colon
# SNB-75 CNS = test system: SNB-75 CNS
# SNB-19 CNS = test system: SNB-19 CNS
# U251 CNS = test system: U251 CNS
# PC-3 prostate = test system: PC-3 prostate
# SK-MEL-5 melanoma = test system: SK-MEL-5 melanoma
# UACC-62 melanoma = test system: UACC-62 melanoma
# LOX IMVI melanoma = test system: LOX IMVI melanoma
# SK-MEL-28 melanoma = test system: SK-MEL-28 melanoma
# SK-MEL-2 melanoma = test system: SK-MEL-2 melanoma
# EKVX NSCLC = test system: EKVX NSCLC
# SN12C renal = test system: SN12C renal
# UO-31 renal = test system: UO-31 renal
# TK-10 renal = test system: TK-10 renal
# ACHN renal = test system: ACHN renal
# CAKI-1 renal = test system: CAKI-1 renal
# A498 renal = test system: A498 renal
# CCRF-CEM leukemia = test system: CCRF-CEM leukemia
# MOLT-4 leukemia = test system: MOLT-4 leukemia
Compound,growth (HCT-15 colon) [%],growth (HT29 colon),growth (SNB-75 CNS),growth (SNB-19 CNS) [%],growth (U251 CNS),growth (PC-3 prostate),growth (SK-MEL-5 melanoma),growth (UACC-62 melanoma),growth (LOX IMVI melanoma) [%],growth (SK-MEL-28 melanoma) [%],growth (SK-MEL-2 melanoma),growth (EKVX NSCLC),growth (SN12C renal),growth (UO-31 renal),growth (TK-10 renal),growth (ACHN renal),growth (CAKI-1 renal) [%],growth (A498 renal),growth (CCRF-CEM leukemia),growth (MOLT-4 leukemia)
CN(C)CC(=O)c1ccc2cc(Br)c3ccccc3c2c1,62.1,9.4% (active),83.7%,69.7,53.3%,57.2%,83%,79.1%,43.6,99.1,61.3%,89.7%,72.6%,36%,72.7%,59.7%,75.4,42.2%,71.3%,40.3%
CCCCCN(CCCCC)C(=O)C(CCC(=O)O)NC(=O)c1ccc(Cl)c(Cl)c1 (stereo not given),112,109%,93.3%,112,101%,93%,90.5%,98.4%,99.9,105,105%,109%,100%,80.4%,124%,100%,91.3,83.8%,114%,102%
CCN(CC)CC(=O)Nc1c(C)cc(C(=O)NN)cc1C,103,96.1%,84.9%,97.3,97.5%,101%,102%,97.6%,94.3,106,117%,102%,98.3%,84.7%,102%,107%,95.8,99.7%,114%,85.2%
Nc1ccc(C2=NNC(=O)Cc3cc4c(cc32)OCCO4)cc1Cl,28.9,9.09% (active),-1.14% (active),57.5,39.1%,53%,29.8%,38%,39,56.4,36.8%,63.9%,61.1%,61.2%,72.3%,53.3%,48.4,56.3%,42.5%,34.8%
C=C1C(=O)O[C@H]2[C@H]1CC/C(COC(=O)NCc1ccc(Cn3c(=O)sn(CCCl)c3=O)cc1)=C\CC[C@@]1(C)O[C@@H]21,27.6,15.1%,85.5%,99,78.7%,78.7%,81.7%,69.5%,60.8,64.3,68.8%,83.6%,82.6%,79.3%,11.4%,70.3%,48.3,98.4%,-3.67% (active),-18.8% (active)
COc1ccc(-n2c(COc3ccc(F)cc3)n[nH]c2=S)cc1,114,103%,97.7%,106,97.4%,154%,105%,98.6%,104,127,33.1%,107%,84.4%,107%,101%,99.7%,104,108%,143%,114%
COc1ccccc1-[n+]1cc(-c2ccc(-c3ccccc3)cc2)n2c1CCCCC2,66,1.07% (active),16%,11.7,10.6%,1.3% (active),-78.8% (active),2.5% (active),11.3,27.8,-27% (active),9.1% (active),0.949% (active),74.7%,7.69% (active),32.5%,72.6,9.77% (active),17.2%,9.4% (active)
CCCCOc1nc2ccc(C)cc2cc1/C=C/C(=O)/C=C(O)/C=C/c1cc2cc(C)ccc2nc1OCCCC,110,101%,92.7%,96.2,88.3%,99%,105%,87.6%,91.6,107,103%,102%,111%,97.7%,102%,102%,98.1,116%,97.6%,98.8%
O=C(c1ccc(OCCN2CCCCC2)cc1)c1c(-c2ccc(O)cc2)sc2cc(O)ccc12,91.7,114%,53.5%,86.7,64.9%,81.8%,71.5%,92.1%,78.4,88.3,102%,83.3%,80.4%,67.1%,129%,91.5%,76,90.9%,59.7%,76.3%
O=C1/C=C/[C@@H](O)[C@@H]2C[C@@H](O)C[C@H]2/C=C/CCC[C@H]([C@@H](O)CO)O1,95.3,80.2%,84%,66.5,69.1%,88.7%,4.48% (active),62.5%,38.7,38.8,98.4%,96.6%,102%,68.3%,121%,109%,97.6,64%,101%,103%
Cc1ccc2c(C)c3c(ccc4ccccc43)c[n+]2c1,95.8,88.1%,65%,24,24.5%,52.9%,-25.6% (active),74.2%,91.9,77.8,98.4%,44.1%,26.3%,45.9%,111%,91.7%,75.9,89.7%,57.1%,61.3%
COc1cc(-c2nc(-c3ccc(-c4nc5ccc(F)cc5[nH]4)cc3)no2)cc(OC)c1OC,19.4,9.19% (active),76.6%,73.1,46.1%,6.63% (active),20.7%,20.9%,24.8,60.6,55.6%,46.9%,66.1%,19.8%,93%,36.7%,47.3,71.2%,8.61% (active),21.1%
CS(=O)(=O)c1ccc(C(=O)N/N=C/c2cccc3ccccc23)cc1,49.8,49.5%,89.7%,79.8,76.3%,78.8%,67.2%,61.6%,72.4,89.4,47.7%,87.4%,87.4%,78.5%,85.1%,98.5%,67.2,69.1%,77.6%,46.8%
CCOC(=O)C(Cc1ccccc1)n1c(O)c(/C=N/c2ncc(Cc3ccc(Cl)cc3Cl)s2)sc1=S (stereo not given),10.5,-16.7% (active),22%,19.3,4.53% (active),-16.2% (active),-3.04% (active),-0.818% (active),21,31.8,-18.4% (active),10.8%,6.54% (active),3.67% (active),2.28% (active),3.38% (active),12.7,-27.3% (active),2.77% (active),-7.05% (active)
O=C(/C=C/c1ccccc1Br)c1cccc(OCCCCOc2cccc(C(=O)/C=C/c3ccccc3Br)c2)c1,81.6,89.3%,79.7%,90.8,77%,92%,98.7%,78.8%,86.4,102,104%,102%,96.6%,81.3%,117%,98.6%,91.9,108%,88.5%,91.6%
